In all, about 48,000 compounds went through this assay and about 13,000 (27%) showed an effect of 50% or more. Some of the results follow.
system: Wolbachia pipientis; assay: Anti-Wolbachia Cell-Based Screen; format: functional; design: scale not given: in the data most compounds retested in dose-response had high values; details: 5 µM

SMILES | Percent Effect [%]
CC(=O)NCCC1CCCCN1S(=O)(=O)c1cccc(F)c1 (stereo unspecified) | 85.51
CN(Cc1cccnc1)C1CC2(CCN(C(=O)c3cscn3)CC2)C1 | -13.69
O=C(C1CC(F)(F)C1)N1C[C@@H]2CN(Cc3ccoc3)CCO[C@@H]2C1 | 97.76
Cc1ccc(C(=O)N2CCCCC2CN(C)C)cc1 (stereo unspecified) | 107.2
O=S(=O)(NCC1(O)CCCC1)c1ccccc1Br | 2.398
CN(Cc1ncnn1C)C(=O)CCCn1ccc2cc(Cl)ccc21 | 8.375
O=c1c2ccccc2nc2n1CCC2O (stereo unspecified) | 1.424
COCC1CN(C(=O)[C@H]2CCCO2)Cc2nnn(CC3CC3)c21 (stereo partly specified) | -4.44
Fc1ccc2[nH]c(C3CCCN3Cc3c[nH]cn3)nc2c1 (stereo unspecified) | -35.05
CCS(=O)(=O)N1CCC2(CC1)CCn1c(-c3cnn(C)c3)cnc12.O=C(O)C(F)(F)F | 2.009
Cc1noc(C)c1CN(C)C(=O)NC1CCN(C2CC2)CC1 | -39.67
COC(=O)CC(c1ccccc1)c1oc(C)cc(=O)c1O (stereo unspecified) | 9.59
O=C(Cc1cccs1)NC1(C(=O)NCC2CC2)CCCC1 | 4.522
CN(C)Cc1ccnc(C2CN(CCCc3ccccc3)CCO2)n1 (stereo unspecified) | 114
O=C(CCc1ccccn1)N1CCN(C(=O)CC2CCCCC2)CC1 | -0.7864
COCc1cc(O)nc(C2CCCN(Cc3ccc(OC)cc3)C2)n1 (stereo unspecified) | 126.6
Cc1cc(C)nc(CCNC(=O)[C@H]2CNC[C@@H](C(=O)N3CCCC3)C2)n1 | 4.192
CCc1nccn1C1CCCN(C(=O)c2cn3cccnc3n2)C1 (stereo unspecified) | -0.7445
CC(C)c1noc(CCC(=O)NC(C)c2nnc3n2CCC3)n1 (stereo unspecified) | -10.52
Cc1ccc(-n2nc(C)c3c2NC(=O)CC3c2cnc(N)s2)cc1 (stereo unspecified) | 19.39
Cc1ccc(C(O)CNC(=O)c2cccnc2O)cc1 (stereo unspecified) | -65.97
COc1ncccc1CNC(=O)c1cccnc1O | -6.886
O=C(CCn1nc(-c2cccs2)oc1=O)Nc1cccc(F)c1 | 101.8

SMILES | Percent Effect [%]
COc1cc(C(=O)NC(CC(=O)O)c2cccs2)cc(Cl)c1OC (stereo unspecified) | 14.71
COCCCN1CCC(NC(=O)C2CC2)CC1 | -0.3398
Cc1sc(CN)nc1-c1ccc(Cl)cc1Cl | -19.51
COc1cc2c(c(OC)c1OC)CCN(CCn1cncn1)CC2 | 66.41
CCC(CC)CN1C[C@@H]2OCCN(Cc3cnn(C)c3)[C@@H]2C1 | -7.114
O=C(CCCc1nnc(-c2ccccc2)o1)N1CCN(CCO)CC1 | -6.561
O=C(Cc1cccs1)N1C[C@@H]2COC[C@]2(COCc2cccnc2)C1.O=C(O)C(F)(F)F | -3.131
Cc1cc(CNC(=O)C2CCN(CC(N)=O)CC2)cc(C)n1 | 2.597
COCC(=O)N1CCC2(CC1)CCn1c(-c3cccc(OC)c3)cnc12 | -17.52
CNC(=O)C1CN(Cc2ccc(C#N)cc2F)c2ccccc2O1 (stereo unspecified) | -15.36
COc1cccc(CN2CCCCCC2c2cccs2)c1O (stereo unspecified) | -12.69
Cc1cccc(C)c1OCCCN1CCC(n2cncn2)CC1 | 115.1
Cn1nnc2c1C(COCC1CC1)CN(C(=O)Cc1ccsc1)C2 (stereo unspecified) | 2.514
COc1ccc(F)cc1CN1CCCC1Cn1nc(C)nc1C (stereo unspecified) | 149.5
c1cncc(-c2nnc([C@H]3CCN(CC4CC4)C3)o2)c1 | 10.36
CCc1nnc(SC2CCN(c3ccccc3F)C2=O)n1C (stereo unspecified) | -9.884
Cc1ccc(NC2COC3(CCN(Cc4ccn(C)n4)CC3)C2)nn1.O=C(O)C(F)(F)F (stereo unspecified) | -6.198
CS(=O)(=O)N1C[C@@H]2OCC(=O)N(CC3CC3)[C@@H]2C1 | -6.528
Cc1cc(NC(=O)N2CCC[C@@H]2CO)nn1-c1ccccc1Cl | -2.328
COCc1cccc(CNCc2c(C)nn(C)c2N2CCOCC2)c1 | 117.6
O=C(c1ccc[nH]1)N1CCC2(CC1)C(=O)Nc1ccccc12 | -2.806
CC(C)(C)OC(=O)N1CCCc2ccc(NCc3cc[nH]c3)cc21 | -2.534
N#Cc1ccccc1C(=O)Nc1cccc(CN2CCC(CO)CC2)c1 | 103.3
